{"source": "the supplement of paper PMC10037445", "key": {"RAW-Dual [1]": {"system": "RAW-Dual", "assay": "IRF Lucia reporter activity, fold change vs agonist alone; cytotoxicity flag (confluency mask): cytotoxic (confluency <70% of control); higher = enhanced IRF activity", "procedure,_shortened": "(§1)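 Reporter activity is given as fold change relative to agonist-alone wells. To measure it, 50 nL of library stock was pin-tooled onto RAW-Dual macrophages (50,000 cells/well, DMEM, 384-well plates), a PRR agonist followed 1 h later, and cells stayed at 37 °C, 5% CO2. Twenty hours on, supernatant was assayed for IRF (QuantiLuc luminescence) and NF-κB (QuantiBlue, 620 nm absorbance), and wells under 70% of agonist-control IncuCyte confluency in both mask sets were marked cytotoxic.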"}, "RAW-Dual [2]": {"system": "RAW-Dual", "assay": "IRF Lucia reporter activity, fold change vs agonist alone; higher = enhanced IRF activity", "conditions": "cytotoxicity flag (confluency mask): not cytotoxic, agonist: MPLA (TLR4) […]", "procedure,_shortened": "as §1"}, "RAW-Dual [3]": {"system": "RAW-Dual", "assay": "IRF Lucia reporter activity, fold change vs agonist alone; cytotoxicity flag (confluency mask): not cytotoxic; higher = enhanced IRF activity", "procedure,_shortened": "as §1"}, "[4]": {"conditions": "agonist: 3'3'-cGAMP (STING) 10 ug/mL"}, "[5]": {"conditions": "library stock concentration (final ~1000-fold dilution): 10 mM"}}, "note": "Where “and” joins values, the source holds several entries; their conditions need not be identical. Equal values may be shown once. In all, about 2,900 compounds were measured (“IRF Lucia reporter activity, fold change vs agonist alone”: median about 0.9, highest 2% from about 2.8 on). Many of the other results were omitted from the sample, so the highest values are more common in it than they were.", "data": [{"smiles": "O=C(CCCCCCC(=O)N/N=C/c1ccc(N(c2ccccc2)c2ccccc2)cc1)NO", "note": "(library stock concentration (final ~1000-fold dilution): 10 mM)", "values": [{"measurement": "IRF Lucia reporter activity", "setting": "RAW-Dual [1]; [4]", "value": 0.0199}, {"measurement": "IRF Lucia reporter activity", "setting": "RAW-Dual [1]; agonist: LPS (TLR4) 0.1 ug/mL", "value": 0.533}]}, {"smiles": "Cc1ccc(Oc2ccnc3cc(-c4cnn(C5CCNCC5)c4)ccc23)cc1", "note": "(library stock concentration (final ~1000-fold dilution): 10 mM)", "values": [{"measurement": "IRF Lucia reporter activity", "setting": "RAW-Dual [1]; [4]", "value": 0.0554}, {"measurement": "IRF Lucia reporter activity", "setting": "RAW-Dual [1]; agonist: LPS (TLR4) 0.1 ug/mL", "value": 0.134}]}, {"smiles": "CCC(C)(Nc1ccnc(-c2c[nH]c3ncccc23)n1)C(=O)NCC(F)(F)F", "note": "(configuration not stated)", "values": [{"measurement": "IRF Lucia reporter activity", "setting": "RAW-Dual [2]; [5]", "value": 0.41}]}, {"smiles": "CCC(C)(Nc1ccnc(-c2c[nH]c3ncccc23)n1)C(=O)NCC(F)(F)F", "note": "(configuration not stated) (library stock concentration (final ~1000-fold dilution): 10 mM)", "values": [{"measurement": "IRF Lucia reporter activity", "setting": "RAW-Dual [3]; [4]", "value": 0.291}, {"measurement": "IRF Lucia reporter activity", "setting": "RAW-Dual [3]; agonist: LPS (TLR4) 0.1 ug/mL", "value": 0.35}]}, {"smiles": "Cc1cc(N2CCN(C3CNC(C(=O)N4CCSC4)C3)CC2)n(-c2ccccc2)n1", "note": "(configuration not stated)", "values": [{"measurement": "IRF Lucia reporter activity", "setting": "RAW-Dual [2]; [5]", "value": 1.02}]}, {"smiles": "Cc1cc(N2CCN(C3CNC(C(=O)N4CCSC4)C3)CC2)n(-c2ccccc2)n1", "note": "(configuration not stated) (library stock concentration (final ~1000-fold dilution): 10 mM)", "values": [{"measurement": "IRF Lucia reporter activity", "setting": "RAW-Dual [3]; [4]", "value": 0.982}, {"measurement": "IRF Lucia reporter activity", "setting": "RAW-Dual [3]; agonist: LPS (TLR4) 0.1 ug/mL", "value": 1.22}]}, {"smiles": "Cc1ccc2nc(NCCN)c3ncc(C)n3c2c1", "note": "(library stock concentration (final ~1000-fold dilution): 10 mM)", "values": [{"measurement": "IRF Lucia reporter activity", "setting": "RAW-Dual [3]; [4]", "value": 2.21}, {"measurement": "IRF Lucia reporter activity", "setting": "RAW-Dual [3]; agonist: LPS (TLR4) 0.1 ug/mL", "value": 3.5}, {"measurement": "IRF Lucia reporter activity", "setting": "RAW-Dual [1]; agonist: LPS (TLR4) 0.1 ug/mL", "value": "0.0229 and 0.0291"}]}, {"smiles": "CCOc1nc2cccc(C(=O)OCc3oc(=O)oc3C)c2n1Cc1ccc(-c2ccccc2-c2nc(=O)o[nH]2)cc1", "values": [{"measurement": "IRF Lucia reporter activity", "setting": "RAW-Dual [2]; [5]", "value": 1.16}]}, {"smiles": "CCOc1nc2cccc(C(=O)OCc3oc(=O)oc3C)c2n1Cc1ccc(-c2ccccc2-c2nc(=O)o[nH]2)cc1", "note": "(library stock concentration (final ~1000-fold dilution): 10 mM)", "values": [{"measurement": "IRF Lucia reporter activity", "setting": "RAW-Dual [3]; [4]", "value": 1.04}, {"measurement": "IRF Lucia reporter activity", "setting": "RAW-Dual [3]; agonist: LPS (TLR4) 0.1 ug/mL", "value": 1.16}]}, {"smiles": "CNS(=O)(=O)CC1CCC(N(C)c2ncnc3[nH]ccc23)CC1.O=C(O)/C=C\\C(=O)O", "note": "(configuration not stated) (library stock concentration (final ~1000-fold dilution): 10 mM)", "values": [{"measurement": "IRF Lucia reporter activity", "setting": "RAW-Dual [3]; [4]", "value": 0.106}, {"measurement": "IRF Lucia reporter activity", "setting": "RAW-Dual [3]; agonist: LPS (TLR4) 0.1 ug/mL", "value": 0.264}]}, {"smiles": "O=c1cc(-c2cccc3c2Sc2ccccc2S3)oc(N2CCOCC2)c1", "note": "(library stock concentration (final ~1000-fold dilution): 10 mM)", "values": [{"measurement": "IRF Lucia reporter activity", "setting": "RAW-Dual [3]; [4]", "value": 0.647}, {"measurement": "IRF Lucia reporter activity", "setting": "RAW-Dual [3]; agonist: LPS (TLR4) 0.1 ug/mL", "value": 5.22}]}, {"smiles": "O=c1cc(N2CCOCC2)oc2c1ccc1ccccc12", "values": [{"measurement": "IRF Lucia reporter activity", "setting": "RAW-Dual [2]; library stock concentration (final ~1000-fold dilution): 2 mM", "value": 1.15}]}, {"smiles": "O=c1cc(-c2cccc3c2Sc2ccccc2S3)oc(N2CCOCC2)c1", "values": [{"measurement": "IRF Lucia reporter activity", "setting": "RAW-Dual [2]; [5]", "value": 6.25}]}, {"smiles": "O=c1cc(N2CCOCC2)oc2c(-c3ccc4c(c3)OCCO4)csc12", "note": "(library stock concentration (final ~1000-fold dilution): 10 mM)", "values": [{"measurement": "IRF Lucia reporter activity", "setting": "RAW-Dual [3]; [4]", "value": 0.12}, {"measurement": "IRF Lucia reporter activity", "setting": "RAW-Dual [3]; agonist: LPS (TLR4) 0.1 ug/mL", "value": 0.269}]}, {"smiles": "O=c1cc(N2CCOCC2)oc2c1ccc1ccccc12", "note": "(library stock concentration (final ~1000-fold dilution): 2 mM)", "values": [{"measurement": "IRF Lucia reporter activity", "setting": "RAW-Dual [3]; [4]", "value": 0.778}, {"measurement": "IRF Lucia reporter activity", "setting": "RAW-Dual [3]; agonist: LPS (TLR4) 0.1 ug/mL", "value": 1.01}]}, {"smiles": "CC1CN(CC(=O)Nc2ccc3c(c2)Cc2cccc(-c4cc(=O)cc(N5CCOCC5)o4)c2S3)CC(C)O1", "note": "(configuration not stated)", "values": [{"measurement": "IRF Lucia reporter activity", "setting": "RAW-Dual [2]; [5]", "value": 5.96}]}, {"smiles": "CC1CN(CC(=O)Nc2ccc3c(c2)Cc2cccc(-c4cc(=O)cc(N5CCOCC5)o4)c2S3)CC(C)O1", "note": "(configuration not stated) (library stock concentration (final ~1000-fold dilution): 10 mM)", "values": [{"measurement": "IRF Lucia reporter activity", "setting": "RAW-Dual [3]; [4]", "value": 0.508}, {"measurement": "IRF Lucia reporter activity", "setting": "RAW-Dual [3]; agonist: LPS (TLR4) 0.1 ug/mL", "value": 6.62}]}, {"smiles": "CC1(c2cc(-c3cncnc3)c(F)cc2F)CCSC(N)=N1", "note": "(configuration not stated)", "values": [{"measurement": "IRF Lucia reporter activity", "setting": "RAW-Dual [2]; [5]", "value": 0.717}]}, {"smiles": "CC1(c2cc(-c3cncnc3)c(F)cc2F)CCSC(N)=N1", "note": "(configuration not stated) (library stock concentration (final ~1000-fold dilution): 10 mM)", "values": [{"measurement": "IRF Lucia reporter activity", "setting": "RAW-Dual [3]; [4]", "value": 0.823}, {"measurement": "IRF Lucia reporter activity", "setting": "RAW-Dual [3]; agonist: LPS (TLR4) 0.1 ug/mL", "value": 0.805}]}, {"smiles": "CCC(C)Nc1cc(C(=O)NC2CC3CCC(C2)N3c2ccc(C(=O)C3CC3)cn2)c(C)cc1C(N)=O", "note": "(configuration not stated)", "values": [{"measurement": "IRF Lucia reporter activity", "setting": "RAW-Dual [2]; [5]", "value": 0.838}]}, {"smiles": "CCC(C)Nc1cc(C(=O)NC2CC3CCC(C2)N3c2ccc(C(=O)C3CC3)cn2)c(C)cc1C(N)=O", "note": "(configuration not stated) (library stock concentration (final ~1000-fold dilution): 10 mM)", "values": [{"measurement": "IRF Lucia reporter activity", "setting": "RAW-Dual [3]; [4]", "value": 0.482}, {"measurement": "IRF Lucia reporter activity", "setting": "RAW-Dual [3]; agonist: LPS (TLR4) 0.1 ug/mL", "value": 0.924}]}, {"smiles": "C[N+]1(C)C2CCC1CC(OC(=O)C(O)c1ccccc1)C2", "note": "(configuration not stated)", "values": [{"measurement": "IRF Lucia reporter activity", "setting": "RAW-Dual [2]; [5]", "value": 0.953}]}, {"smiles": "C[N+]1(C)C2CCC1CC(OC(=O)C(O)c1ccccc1)C2", "note": "(configuration not stated) (library stock concentration (final ~1000-fold dilution): 10 mM)", "values": [{"measurement": "IRF Lucia reporter activity", "setting": "RAW-Dual [3]; [4]", "value": 1.01}, {"measurement": "IRF Lucia reporter activity", "setting": "RAW-Dual [3]; agonist: LPS (TLR4) 0.1 ug/mL", "value": 1.29}]}, {"smiles": "O=C(Nc1ccc(OC(F)(F)Cl)cc1)c1cnc(N2CCC(O)C2)c(-c2ccn[nH]2)c1", "note": "(configuration not stated) (library stock concentration (final ~1000-fold dilution): 10 mM)", "values": [{"measurement": "IRF Lucia reporter activity", "setting": "RAW-Dual [3]; [4]", "value": 0.296}, {"measurement": "IRF Lucia reporter activity", "setting": "RAW-Dual [3]; agonist: LPS (TLR4) 0.1 ug/mL", "value": 1.27}]}, {"smiles": "CCn1c(=O)c(-c2cc(NC(=O)Nc3ccccc3)c(F)cc2Br)cc2cnc(NC)cc21", "note": "(library stock concentration (final ~1000-fold dilution): 10 mM)", "values": [{"measurement": "IRF Lucia reporter activity", "setting": "RAW-Dual [3]; [4]", "value": 0.671}, {"measurement": "IRF Lucia reporter activity", "setting": "RAW-Dual [3]; agonist: LPS (TLR4) 0.1 ug/mL", "value": 0.268}]}]}
